High-throughput results deposited in PubChem BioAssay by several laboratories.
Sampled rows, rich in hits. Any-hit rate of the full collection: about 22%.
CYP2C19 inhib – human CYP2C19 inhibition; P33261; inhibition, % at 5 µM; 96,000 tested, 21% active; CYP2C19 Supersomes, luciferin-H EGE luminescence, 30 min;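 active means CYP2C19 inhibition above a set limit at 5 µM in the primary screen, cut at about 50% in these data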;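 further: plate controls were negative control wells for no effect and 2.5 mM tranylcypromine positive control for full effect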
CYP2C9 activ – activators of human CYP2C9 | recombinant CYP2C9, luciferin-H conversion, luminescence; active compounds read high; factor 1 = untreated enzyme, 0 = blocked | activation factor at 5 µM | 96,000 tested, 1.4% active | AID 1024;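 active means activation factor of 2 or more for CYP2C9 at a 5 µM dose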;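 further: 0 = sulfaphenazole-blocked wells and 1 = vehicle-only wells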
Target sequence (P11712 whole entry, looked up): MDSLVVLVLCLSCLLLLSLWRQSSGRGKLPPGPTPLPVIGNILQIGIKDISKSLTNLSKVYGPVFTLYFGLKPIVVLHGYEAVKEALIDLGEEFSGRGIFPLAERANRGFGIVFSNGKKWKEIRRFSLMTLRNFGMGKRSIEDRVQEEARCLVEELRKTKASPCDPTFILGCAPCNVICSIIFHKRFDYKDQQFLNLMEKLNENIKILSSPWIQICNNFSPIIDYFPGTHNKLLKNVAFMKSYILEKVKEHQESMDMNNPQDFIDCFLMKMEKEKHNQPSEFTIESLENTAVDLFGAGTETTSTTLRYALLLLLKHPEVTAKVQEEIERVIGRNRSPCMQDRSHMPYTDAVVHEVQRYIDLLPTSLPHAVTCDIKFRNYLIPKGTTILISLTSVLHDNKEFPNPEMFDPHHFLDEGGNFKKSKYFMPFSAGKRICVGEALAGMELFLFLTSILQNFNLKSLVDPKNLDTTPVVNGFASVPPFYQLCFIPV
Measles CPE – protection of cells from measles virus; 140,000 tested, 1.5% active; protection (pct of control), % at 4 µM; AID 841; Measles virus-infected cells, CPE protection, absorbance; in the data active means protection mostly above about 24%, no sharp cut-off; inactive means mostly below about 26%
CYP2C19 activ – cytochrome P450 2C19 (human) activation | 96,000 tested, under 10 active | P33261 | recombinant CYP2C19, luciferin-H EGE luminescence; active compounds read high; 0 = fully inhibited enzyme, 1 = untreated enzyme | AID 1025 | activation factor at 5 µM;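 active means activation factor of at least 2 at 5 µM in the primary screen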;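 further: 0 = wells with 2.5 mM tranylcypromine and 1 = vehicle-only wells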
CYP2C9 inh – inhibitors of human CYP2C9; CYP2C9 Supersomes, luciferin-H conversion, luminescence; inhibition, % at 5 µM; 96,000 tested, 20% active; AID 777;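 active means blocking of liver enzyme CYP2C9 beyond about 50% at 5 µM, limit read from the data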
* marks the source's active call; other numbers are inactive results; · = not tested or not shown.

SMILES | CYP2C19 inhib | CYP2C9 activ | Measles CPE | CYP2C19 activ | CYP2C9 inh
CC(C)(C)c1nn(-c2ccccc2)c2[nH]c(=O)c(CNCc3ccc4c(c3)OCO4)cc12 | 13 | 1.3 | 1 | 0.9 | -30
Cc1c(C(=O)COC(C)(C)C)[nH]c2ccccc12 | 55* | 1.1 | 36 | 0.5 | -8
Cc1cc(C)cc(NC(=O)C/C(N)=N/O)c1 | -3 | 1 | 1 | 1 | 1
COc1ccc(S(=O)(=O)N2CCCC(C(=O)NCc3ccccn3)C2)cc1Cl (configuration not stated) | 36 | 1.6 | 5 | 0.6 | -59
O=C1C2(CCC13COC(c1ccc(O)cc1)OC3)COC(c1ccc(O)cc1)OC2 (configuration not stated) | -9 | 1 | 15 | 1.1 | -4
CCn1nc(NC(=O)c2cccnc2)c2cc3ccccc3nc21 | 32 | 0.4 | 3 | 0.7 | 62*
Cc1ccc2nc(SCc3nnc(-c4ccccc4Br)o3)[nH]c2c1 | 83* | 0.3 | 17 | 0.2 | 75*
COc1ccc(C2N=C(Nc3ccc(C)cc3)Nc3nc(C)cc(=O)n32)cc1 (configuration not stated) | 6 | 0.9 | 24 | 0.9 | 10
CCOc1cc(/C=N/NC(=O)CSc2nncn2C)ccc1OCc1cccc(C)c1 | · | · | 19 | · | ·
CN(C)CCCN(C(=O)c1cccs1)c1nc(-c2ccccc2)cs1 | 92* | 0.3 | 40* | 0.1 | 74*
Cc1ccc(-c2csc3ncnc(Cl)c23)cc1 | · | · | 8 | · | ·
CCOc1ccccc1CNC(=O)C1CCN(C(=O)c2sccc2-n2cccc2)CC1 | 84* | 1.1 | 3 | 0.2 | -8
Cc1cccc(Oc2ncnc3onc(C)c23)c1 | 23 | 1.1 | 1 | 0.8 | -8
COc1ccc(OC)c(NC2c3ccccc3C(=O)N2c2cccnc2)c1 (configuration not stated) | 57* | 0.3 | 4 | 0.4 | 67*
COc1ccc(Cl)cc1N1C(=O)[C@@H]2C(c3cccc(OC)c3OC)=NO[C@@H]2C1=O | 12 | 0.8 | 3 | 0.9 | 18
NC(=O)C1(N2CCCCC2)CCN(C(=O)CSc2nc(C(F)(F)F)cc(=O)[nH]2)CC1 | 7 | 1.1 | 20 | 0.9 | -7
COc1ccc(S(=O)(=O)Nc2nnc(C)s2)cc1 | 12 | 0.5 | 11 | 0.9 | 48
Cc1ccc(NC(=O)c2cccc(OCc3c(C)noc3C)c2)cc1 | 91* | 0 | 13 | 0.1 | 95*
COc1cc(NC(=O)C2CCCN2S(=O)(=O)c2ccc3c(c2)CCC(=O)N3)cc(OC)c1 (configuration not stated) | 14 | 0.4 | 8 | 0.9 | 60*
CCOC(=O)c1ccc(OCc2nc(-c3cccs3)no2)cc1 | 22 | 0.3 | 12 | 0.8 | 67*
Cc1cnc(NC(=O)CSc2ccc(Cl)cc2)s1 | 69* | 0.5 | 6 | 0.3 | 49
COC(=O)COc1ccc(S(=O)(=O)NCCC2=CCCCC2)cc1 | 95* | 0.3 | 27 | 0 | 69*
Cc1ccc(S(=O)(=O)N2CCOCC2)cc1NC(=O)COC(=O)c1ccccc1OCc1c(C)noc1C | · | · | 8 | · | ·
COc1ccc(/C=N/NC(=O)c2nc(Cl)c(Cl)c(N)c2Cl)cc1COc1ccc(F)cc1F | 46 | 0.3 | 8 | 0.5 | 67*
Cc1ccc(C(=O)CCC2CCCC2=O)cc1 (configuration not stated) | 18 | 1 | 12 | 0.8 | 0
SMILES | CYP2C19 inhib | CYP2C9 activ | Measles CPE | CYP2C19 activ | CYP2C9 inh
O=C(COC(=O)CNC(=O)c1ccccc1)Nc1cccc(Br)c1 | · | · | 22 | · | ·
CCOC(=O)Cn1cc(C(=O)OC)c2ccccc21 | 54* | 0.6 | 4 | 0.5 | 35
CCN(Cc1cc2ccc(C)cc2[nH]c1=O)C(=O)c1ccncc1 | 68* | 0.6 | 4 | 0.3 | 41
CCC(=O)c1cccc2c1N=CC1=C(CC(C)(C)CC1=O)N2 | 27 | 0.5 | 8 | 0.7 | 55*
Cc1cc2ccccc2c(=O)n1CC(=O)N(C)c1ccc(F)cc1 | 60* | 0.7 | 4 | 0.4 | 34
c1ccc(-c2nnc(CSc3nnc(-c4ccncc4)n3Cc3ccco3)o2)cc1 | 67* | 0.3 | 4 | 0.3 | 71*
COc1ccc(N(CC(=O)Nc2ccc3c(c2)OCCO3)S(=O)(=O)c2c(C)nn(C)c2C)cc1 | 55* | 0.3 | 3 | 0.5 | 74*
Cc1ccc2c(c1)c(C)c(C)n2CC(O)Cn1nc(C)cc1C (configuration not stated) | 97* | 0.2 | 2 | 0 | 77*
O=C(Nc1ccncc1)c1cccs1 | 47 | 0.5 | 5 | 0.5 | 52*
C=CCc1ccccc1OCC(O)CN1CCN(c2ccc(OC)cc2)CC1 (configuration not stated) | 50* | 0.9 | 0 | 0.5 | 8
O=C(NCC(c1cccnc1)N1CCN(c2ccccc2)CC1)OCc1ccccc1 (configuration not stated) | · | · | 8 | · | ·
COc1ccc(Nc2nnc(C)c(=O)[nH]2)cc1 | 11 | 0.9 | 22 | 0.9 | 7
CC1=C(C(=O)OCC(C)C)C(c2ccsc2)C2=C(CCCC2=O)N1 (configuration not stated) | · | · | 1 | · | ·
CC(C)C(C(=O)Nc1cccnc1)N1C(=O)c2ccccc2C1=O (configuration not stated) | 30 | 0.4 | 6 | 0.7 | 63*
Cc1onc(-c2ccccc2Cl)c1C(=O)Nc1ccccc1C(=O)NC(C)C | 43 | 0.2 | 9 | 0.6 | 79*
CCn1cc(C(=O)NCCC2=CCCCC2)c(=O)c2cc(S(=O)(=O)N(C)C)ccc21 | · | · | 2 | · | ·
CCC(SC1=NCCS1)C(=O)Nc1ccc(S(N)(=O)=O)cc1 (configuration not stated) | · | · | 18 | · | ·
CCOC(=O)Oc1ccc2oc(C)c(C(=O)OCCOC)c2c1 | 15 | 1 | 3 | 0.8 | -1
O=C(CN(c1ccc2c(c1)OCCO2)S(=O)(=O)c1ccccc1)NCc1ccco1 | 71* | 0.4 | 4 | 0.3 | 62*
CC(C)(C)NC(=O)C(c1c[nH]c2ccccc12)N(C(=O)Cn1nnc(-c2ccc(F)cc2)n1)c1cccc(O)c1 (configuration not stated) | · | · | 19 | · | ·
Cc1cc(C)c(-n2nnnc2SC(C)C)c(C)c1 | · | · | 4 | · | ·
O=C(COc1ccc(Cl)cc1Cl)NCCCN1CCOCC1 | 19 | 0.8 | 5 | 0.8 | 22
CCCOC(=O)NC(CC)COC(=O)Nc1cccc(C)c1C (configuration not stated) | 72* | 0.8 | 16 | 0.3 | 16
Cc1nc(SCC(=O)OCc2ccccc2)c(C#N)c(-c2ccccc2)c1C(=O)Nc1ccccc1 | 19 | 0.4 | 11 | 0.8 | 59*
COC(=O)Nc1ncc(CN2CCc3ccccc3C2)s1 | 76* | 1 | 17 | 0.2 | 2
SMILES | CYP2C19 inhib | CYP2C9 activ | Measles CPE | CYP2C19 activ | CYP2C9 inh
CC(Oc1ccc2c(-c3ccccc3)cc(=O)oc2c1)C(=O)O (configuration not stated) | 9 | 0.3 | 31 | 0.9 | 74*
CCCc1[nH]nc2c1C(c1ccoc1)C(C#N)=C(N)O2 (configuration not stated) | · | · | 9 | · | ·
O=C(Nc1nccs1)C1C2/C=C\CCCCC21 (configuration not stated) | 1 | 0.8 | 5 | 1 | 18
CN(Cc1ccco1)C(=O)C1CCC(=O)N1Cc1ccc(F)cc1 (configuration not stated) | 12 | 0.9 | 19 | 0.9 | 8
CCCCN(Cc1ccccc1)C(=O)c1cnc2n(c1=O)CCS2 | -10 | 1 | 7 | 1.1 | 2
COc1ccccc1-c1cc(C(=O)NC(C)C)no1 | 16 | 4* | 8 | 0.8 | -300
COC(=O)c1cccc(NC(=O)CSc2ncn[nH]2)c1 | 57* | 0.7 | 24 | 0.4 | 27
CCOC(=O)CNC(=O)Cn1cnc2c(nnn2-c2ccc(C)cc2)c1=O | -9 | 1.2 | 4 | 1.1 | -16
CC(C)OC(=O)c1cccnc1SCC(=O)N(C)c1ccccc1 | 69* | 0.7 | 12 | 0.3 | 34
COc1ccc(-c2ncccc2O)cc1 | 1 | 0.9 | 22 | 1 | 12
